The source of these data is PubChem BioAssay (NCI).

Some test systems named below: MOLT-4 leukemia; SR leukemia; RPMI-8226 leukemia; OVCAR-8 ovarian; OVCAR-5 ovarian; OVCAR-4 ovarian; SK-OV-3 ovarian; IGROV1 ovarian; OVCAR-3 ovarian; HS 578T breast; NCI/ADR-RES ovarian; T-47D breast; BT-549 breast; MDA-MB-435 melanoma; SW-620 colon; MCF7 breast; HCT-116 colon; HCC-2998 colon; KM12 colon.
What all share (test): NCI-60 one-dose screen, 48 h (100 = growth as untreated, 0 = no growth, -100 = all killed)
Common to all, as to conditions: 10 µM unless noted

This is part of a sample that, as a whole, favours compounds with a hit. Of some 83,000 tested, about 20% had one in any assay.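 Method: cells in 96-well plates; compound added at one concentration; 48 h incubation; percent growth measured; values under 10 scored active.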 Unmarked numbers belong to inactive results. Activity calls are given as the source filed them.

As to `O=C(CC1(O)C(=O)Nc2ccccc21)c1ccc(C(=O)NCC2CCC3(CC2)OOC2(CCCCC2)OO3)cc1` (configuration not stated), the growth in the assay with MOLT-4 leukemia is 58.4%; with SR leukemia, 10.8%; with RPMI-8226 leukemia it was 48.1%; with OVCAR-8 ovarian, 45.3%; in the assay on OVCAR-5 ovarian, 106%; in the assay on OVCAR-4 ovarian, 71.9%. Besides, the growth in the assay with SK-OV-3 ovarian is 81.2%; in the assay with IGROV1 ovarian, 41%; with OVCAR-3 ovarian, 74.1%; in the assay with HS 578T breast it was 91.9%; in the assay on NCI/ADR-RES ovarian, 86.9%; in the assay with T-47D breast, 31.8%. Besides, the growth in the assay on BT-549 breast was 80.1%; in the assay on MDA-MB-435 melanoma, 81.6%; in the assay on SW-620 colon, 86.4%; in the assay on MCF7 breast, 62.9%; in the assay with HCT-116 colon, 65.9%; in the assay with HCC-2998 colon, 106%. Besides, the growth in the assay on KM12 colon is 77.4%.
As to `CCOC(=O)N[C@H]1CCc2c(Br)c(OC)c(OC)c(OC)c2-c2ccc(SC)c(=O)cc21`, the growth in the assay with MOLT-4 leukemia was 5.92% (active); in the assay with SR leukemia it was -5.77% (active); in the assay with RPMI-8226 leukemia, -6.15% (active); in the assay with OVCAR-8 ovarian, 20.2%; in the assay on OVCAR-5 ovarian, 32.5%; with OVCAR-4 ovarian it was 5.73% (active). In addition, the growth with SK-OV-3 ovarian is 52.1%; in the assay with IGROV1 ovarian, 12.1%; with OVCAR-3 ovarian, -29.4% (active); with HS 578T breast, -1.62% (active); with NCI/ADR-RES ovarian, 11.8%; in the assay with T-47D breast, 42.6%. In addition, the growth in the assay on BT-549 breast is 3.55% (active); in the assay on MDA-MB-435 melanoma, -54.2% (active); in the assay with SW-620 colon, 16.7%; with MCF7 breast it was 10.8%; with HCT-116 colon, -5.72% (active); in the assay with HCC-2998 colon it was 14.6%. Besides, in the assay on KM12 colon, the growth was -8.71% (active).
With `O=[N+]([O-])CC(c1ccccc1Cl)c1c(-c2ccccc2)[nH]c2ccccc12` (configuration not stated), the growth with MOLT-4 leukemia is 30.3%; in the assay with SR leukemia it was 18.9%; in the assay with RPMI-8226 leukemia, 45.2%; in the assay on OVCAR-8 ovarian, 40.4%; in the assay on OVCAR-5 ovarian, 69.1%; with OVCAR-4 ovarian, 66.4%. Moreover, the growth is 44.1% in the assay on SK-OV-3 ovarian; 33.8% in the assay on IGROV1 ovarian; 9.26% (active) with OVCAR-3 ovarian; 41.2% with HS 578T breast; 25.5% in the assay on NCI/ADR-RES ovarian; 22.1% in the assay with T-47D breast. The growth with BT-549 breast is 37.3%; in the assay with MDA-MB-435 melanoma it was -9.48% (active); in the assay with SW-620 colon, 25.2%; in the assay on MCF7 breast, 21.8%; with HCT-116 colon, 20.3%; in the assay on HCC-2998 colon, 71.3%. In the assay on KM12 colon, the growth is 26.8%.
As to `COc1cc2ncnc(Nc3ccc(F)c(Cl)c3)c2cc1OCC(=O)N1CCN(C)CC1`, the growth with MOLT-4 leukemia was 81.2%; in the assay with SR leukemia, 74.5%; in the assay on RPMI-8226 leukemia, 90.5%; in the assay on OVCAR-8 ovarian it was 90%; with OVCAR-5 ovarian, 78.4%; with OVCAR-4 ovarian, 79.5%. The growth was 13.7% in the assay on SK-OV-3 ovarian; 48.2% in the assay with IGROV1 ovarian; 78.2% in the assay with OVCAR-3 ovarian; 93.4% in the assay with HS 578T breast; 86.7% in the assay on NCI/ADR-RES ovarian; 70% in the assay on T-47D breast. Besides, the growth in the assay with BT-549 breast is 89.6%; in the assay with MDA-MB-435 melanoma it was 102%; in the assay with SW-620 colon, 105%; in the assay with MCF7 breast it was 80.4%; with HCT-116 colon it was 91.3%; in the assay with HCC-2998 colon, 102%. In addition, the growth in the assay with KM12 colon is 96.4%.
Regarding `CC1(C)C(C(=O)c2cn(CCCCF)c3ccccc23)C1(C)C`, the growth with MOLT-4 leukemia was 77.8%; in the assay with SR leukemia it was 77.9%; with RPMI-8226 leukemia, 81.5%; with OVCAR-8 ovarian it was 82%; in the assay on OVCAR-5 ovarian, 103%; in the assay on OVCAR-4 ovarian it was 107%. The growth was 102% with SK-OV-3 ovarian; 114% with IGROV1 ovarian; 105% in the assay on OVCAR-3 ovarian; 88.5% in the assay on HS 578T breast; 98.1% in the assay with NCI/ADR-RES ovarian; 78.6% with T-47D breast. The growth is 100% in the assay on BT-549 breast; 108% in the assay on MDA-MB-435 melanoma; 99.1% with SW-620 colon; 89% in the assay with MCF7 breast; 90.4% in the assay with HCT-116 colon; 116% with HCC-2998 colon. Besides, the growth with KM12 colon was 102%.
In the case of `COc1ccc2c(c1)c(-c1nc(-c3c[nH]c4ncccc34)cs1)cn2CCCCN1CCCCC1`, the growth was -60.3% (active) in the assay with MOLT-4 leukemia; -57.6% (active) with SR leukemia; -43.6% (active) with RPMI-8226 leukemia; -67.6% (active) in the assay on OVCAR-8 ovarian; -15.7% (active) with OVCAR-5 ovarian; -13.3% (active) in the assay with OVCAR-4 ovarian. Also, the growth with SK-OV-3 ovarian was -61.5% (active); in the assay with IGROV1 ovarian, -62.1% (active); with OVCAR-3 ovarian, -71.4% (active); in the assay on HS 578T breast it was -23.3% (active); in the assay on NCI/ADR-RES ovarian, 1.16% (active); in the assay with T-47D breast, -55.5% (active). For the same compound, the growth in the assay on BT-549 breast was 69.2%; in the assay with MDA-MB-435 melanoma it was -92.7% (active); in the assay with SW-620 colon it was -71.9% (active); in the assay on MCF7 breast it was -74.9% (active); with HCT-116 colon it was -98.9% (active); in the assay with HCC-2998 colon, -9.73% (active). In addition, the growth in the assay on KM12 colon is -62.9% (active).
With `Cc1cnc(/C=C/C(=O)O)cc1-c1cc2c(cc1C)C(C)(C)CCC2(C)C`, the growth with MOLT-4 leukemia is 85.5%; with SR leukemia, 66%; with RPMI-8226 leukemia, 50.4%; with OVCAR-8 ovarian, 89.5%; in the assay on OVCAR-5 ovarian, 104%; in the assay on OVCAR-4 ovarian it was 85.4%. Also, the growth was 84.4% with SK-OV-3 ovarian; 94.4% in the assay with IGROV1 ovarian; 57.8% with OVCAR-3 ovarian; 69.9% in the assay with HS 578T breast; 78.7% in the assay with NCI/ADR-RES ovarian; 80.3% with T-47D breast. Also, the growth was 69% in the assay with BT-549 breast; 83.8% in the assay on MDA-MB-435 melanoma; 86.6% with SW-620 colon; 21.8% with MCF7 breast; 57.2% with HCT-116 colon; 85.3% with HCC-2998 colon. Besides, the growth with KM12 colon was 57.3%.
Consider `CC(=O)OC1C(OC/C2=C/C3[C@@H](C(C)C)CC=C(C)[C@@H]3CC(OC(=O)/C=C/c3cn(C)cn3)[C@]3(C)C=C[C@@]2(O)O3)OCC(O)C1O` (some centres not stated), for which the growth is 35.8% in the assay with MOLT-4 leukemia; 24.8% in the assay with SR leukemia; 4.84% (active) in the assay on RPMI-8226 leukemia; 32.7% in the assay with OVCAR-8 ovarian; 49.4% with OVCAR-5 ovarian; 43% in the assay with OVCAR-4 ovarian. The growth with SK-OV-3 ovarian is 11.9%; in the assay with IGROV1 ovarian, 33.6%; in the assay with OVCAR-3 ovarian, 15.3%; in the assay with HS 578T breast, 21.8%; in the assay on NCI/ADR-RES ovarian, 80.8%; in the assay on T-47D breast, 23%. The growth in the assay on BT-549 breast was -14.3% (active); in the assay on MDA-MB-435 melanoma it was -52.3% (active); in the assay with SW-620 colon, 35.8%; with MCF7 breast it was 13.5%; in the assay with HCT-116 colon, 4.11% (active); in the assay with HCC-2998 colon it was -44.1% (active). In addition, the growth in the assay on KM12 colon was 14.1%.
